Assay results published in PubChem BioAssay AID1460 (National Center for Advancing Translational Sciences (NCATS), 2008).
The whole screen tested about 270,000 compounds, of which about 5,800 (2.1%) were called active. About 16% were inconclusive and are not listed. The full list was thinned out, with actives kept by preference. Unmarked numbers belong to inactive results. The call rests on the fitted dose curve; in most records, active means well fitted inhibition curve with a large enough effect; inconclusive means small, poorly fitted or top-dose-only effect; inactive means flat fitted curve, though single readings scatter.

Target: Microtubule-associated protein tau (Homo sapiens) (UniProt P10636)
Sequence (P10636 561-689 P618L limits assumed): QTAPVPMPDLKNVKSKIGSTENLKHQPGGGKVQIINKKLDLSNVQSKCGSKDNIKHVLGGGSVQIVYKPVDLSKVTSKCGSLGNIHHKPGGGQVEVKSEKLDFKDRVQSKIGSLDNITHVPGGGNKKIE
Assay: qHTS for Inhibitors of Tau Fibril Formation, Thioflavin T Binding; further: nearly all actives have a fitted effect of over 55% in size
Details: recombinant tau K18 P301L, heparin-induced fibrillization, ThT fluorescence; series mostly up to 57.4 µM; activity, negative = inhibition: at the top concentration
How it was run: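 Fibril formation assay: tau K18 P301L at 15 uM with trace Alexa 594 label, heparin inducer 20 uM, pH 7 sodium acetate buffer, 37 C for 6 hr; endpoint ThT signal.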
On the % scale 0 is the no-effect control and ±100 the full control effect; potency means the concentration at half of the fitted maximal effect.

SMILES	activity, negative = inhibition [%]	Potency
COC(=O)c1scc(-c2ccc(C)cc2)c1S(=O)(=O)Nc1cc(Cl)c(OC)cc1OC	-2.57	–
COc1cccc(CNC(=O)C2CCN(S(=O)(=O)c3ccc4c(ccn4C)c3)CC2)c1	3.32	–
Cc1ccc(/C=C(\C#N)C(=O)Nc2cccc3ncccc23)o1	–	14.1 µM (active)
Cc1nn(C)c(Oc2ccccc2)c1[N+](=O)[O-]	-8.94	–
CCOC(=O)C1CCCN(S(=O)(=O)c2cc(-c3cc(C)no3)ccc2OC)C1 (stereo unspecified)	-5.37	–
CCCCNC(=O)Nc1c(C)cc(SC#N)cc1C	–	22.4 µM (active)
CCN1C(=O)/C(=C2\SC(N3CCCCC3)=NC2=O)c2ccccc21	–	11.2 µM (active)
CCOC(=O)C1CCN(C(c2ccc(F)cc2)c2sc3nc(-c4ccco4)nn3c2O)CC1 (stereo unspecified)	-6.53	–
COc1cc(OC)nc(NC(=O)CCl)n1	4.78	–
O=C(Nc1c2c(nc3ccccc13)CCCC2)c1ccccc1Br	-1.43	–
Cc1cccc2c(=O)cc(CSc3ccccc3NC(=O)C(C)C)[nH]c12	-2.42	–
O=C(CSc1nc2ccccc2s1)Nc1ccc(C(=O)O)cc1	-2.11	–
CCOC(=O)C1=NO[C@@]2(C=C(Br)C(=O)[C@H]3O[C@H]32)C1	–	15.8 µM (active)
O=C(NCc1ccco1)C1CCCN(S(=O)(=O)c2ccccc2)C1 (stereo unspecified)	9.5	–
COc1cc(/C=N\Nc2nc(-c3cccs3)c(NC(C)=O)s2)ccc1O	–	15.8 µM (active)
COc1ccc(C2C(=O)N(C3CCCCC3)CC(=O)N2Cc2ccccc2Cl)cc1OC (stereo unspecified)	2.26	–
N#Cc1c2c(c(-c3ccccc3)[nH]c1=O)CCCC2	-3.54	–
CCN(CC)c1ccc(NC(=O)CN2C(=O)c3cccnc3Oc3ccc(Cl)cc32)c(C)c1	-3.19	–
O=C(Nc1cccc(Cl)c1)c1csnn1	-9.63	–
COc1ccc(S(=O)(=O)c2c(Nc3ccc(C)cc3)sc(C(=O)c3ccc(C)cc3)c2N)cc1	-1.21	–
CCOC(=O)Cn1c(=O)n(-c2ccccc2OC)c2nc(-c3cccc(F)c3)nc(C(N)=O)c21	-5.02	–
Cc1cccc(CC(=O)Nc2cccc(-c3cn4cccnc4n3)c2)c1	-5.47	–

SMILES	activity, negative = inhibition [%]	Potency
COc1cc(C(=S)NCc2ccccc2)cc(Br)c1O	–	35.5 µM (active)
CCc1cccc(C)c1NS(=O)(=O)c1ccc(-c2cc(C)no2)s1	6.56	–
CCOc1ccc(/C=N/NC(=O)CSc2ccccn2)cc1O	-6.19	–
CCn1c(-c2cc(OC)ccc2OC)csc1=Nc1c(C)n(C)n(-c2ccccc2)c1=O	-0.49	–
Cc1noc2ncnc(NCc3ccccc3Cl)c12	-8.51	–
CCc1ccc(NC(=O)CCS(=O)(=O)c2cc3c(cc2Cl)NC(=O)CO3)cc1	1.33	–
CC/C(=N/Nc1ccccc1)c1cnnc(SC)n1	–	7.08 µM (active)
COc1ccc(Cn2ccn(Cc3cccc(OC)c3)c(=O)c2=O)cc1	-1.27	–
N#Cc1cc([N+](=O)[O-])ccc1Oc1cccc(/C=N/NC(=O)c2ccc(Cl)cc2)c1	-6.07	–
COc1ccc(C(=O)CSc2c(C(C)C)cnc3c2c(=O)n(C)c(=O)n3C)cc1	-12.6	–
CCN1/C(=C/C(=S)Nc2ccccc2)Sc2ccccc21	–	3.55 µM (active)
CCN1/C(=C/c2ccc3ccc(C)cc3[n+]2CC)Sc2ccccc21	-14.4	–
COCCN(Cc1ccco1)C(=O)Cn1ncc2c([nH]c3ccccc32)c1=O	4.47	–
O=C(NC1CC1)c1ccc2c(c1)NC(=O)c1ccccc1S2	-6.02	–
Cc1c(NC(=O)Nc2ccccc2)cccc1[N+](=O)[O-]	-10.4	–
Cc1ccc(NC(=O)c2oc3ccccc3c2NC(=O)Cc2cccs2)cc1	1.47	–
C(=N\Nc1ccc2ccccc2n1)/c1ccc2c(c1)OCO2	–	10 µM (active)
CC(C)CNc1ncnc2c1nnn2C	–	inactive
Brc1ccc(CSc2ccc(-c3ccco3)nn2)cc1	-16.9	–
CN(C)c1ccnc2sc(C(=O)c3ccccc3)c(N)c12	-18.6	–
COc1ccccc1CCNC(=O)c1cccn1-c1nnc(N2CCCCC2)s1	6.81	–
CCN1/C(=C\c2ccc3ccccc3[n+]2CC)Sc2cc(C)ccc21	–	15.8 µM (active)

SMILES	activity, negative = inhibition [%]	Potency
CC1CCN(c2ccc([N+](=O)[O-])cc2C(N)=O)CC1	-10.4	–
O=C1/C(=C/c2ccc3c(c2)OCO3)CCC/C1=C\c1ccc2c(c1)OCO2	–	3.98 µM (active)
COc1ccccc1-c1nc(SC)n[nH]1	3.07	–
Cc1ccc(N(C)C(=O)C2CCN(S(=O)(=O)c3ccc4c(c3)CCCN4C(=O)C3CCC3)CC2)cc1	-6.98	–
Cc1onc(-c2ccc(F)cc2F)c1C(=O)Nc1cccc(C(F)(F)F)c1	1.56	–
COc1ccccc1-c1nnc(SCC(N)=O)o1	7.71	–
Cc1ccc(Nc2nnc(SCc3ccccc3)s2)cc1	-9.63	–
COc1ccc(NC(=O)CCCc2nnc3n(CCC(C)C)c(=O)c4sccc4n23)c(OC)c1	-4.84	–
COc1cccc(C(=O)Nc2ccc(-c3cc(C(F)(F)F)nn3-c3ccccc3)cc2)c1	-2.4	–
CC(C)(C)c1ccc(C(=O)NCC(c2ccco2)S(=O)(=O)c2ccc(F)cc2)cc1 (stereo unspecified)	-13.2	–
Cc1c(-c2cccc(NC(=O)C(C)(C)C)c2)nc2ncccn12	-2.03	–
O=C(Nc1ccc2nc(SCC(=O)N3CCCc4ccccc43)sc2c1)c1ccc(Cl)cc1	-9.33	–
C/C(=N\NC(=O)c1ccc(C)cc1)C1C(=O)c2ccccc2C1=O	–	5.01 µM (active)
Cc1ccc(Nc2c(-c3ccc(N(C)C)cc3)nc3nc[nH]n23)cc1	–	14.1 µM (active)
CCCCOc1ccc(Cn2c(=O)oc3ccc(C)cc32)cc1OC	-3.17	–
O=[N+]([O-])c1cc(-c2nc(-c3ccccc3)no2)ccc1NCc1ccco1	-16.3	–
CCOc1ccc(/C=N/NC(N)=S)cc1	-8.57	–
COc1ccc(S(=O)(=O)n2nc(C)c(S(=O)(=O)N3CCCCCC3)c2C)cc1	-5.22	–
Cc1ccc2cccc(NC(=O)C(C)Oc3ccc(C)c(C)c3)c2n1 (stereo unspecified)	6.23	–
Cc1[nH][nH]c(=O)c1C(c1ccc2c(c1)OCO2)c1c(C)[nH][nH]c1=O	-9.72	–
Cc1ccnc(SCC(N)=O)n1	-5.04	–
CSc1ncc(C(=O)NCc2ccccc2Cl)c(C(F)(F)F)n1	-7.7	–
